Bioassay records: PubChem, several laboratories
In the library only some 5.4% were active in any assay of this set; here they are far more common.
CSC inhib = cancer stem cell viability inhibitors, primary screen, luminescence; cancer stem cell-like cells viability; inhibition, % at 7.5 µM; 300,000 compounds, 1.1% hits; in the data active = inhibition above about 75%; inconclusive = no clear call, values can overlap the other calls; tested in HMLE shEcad cells
PP5 primary = PP5 phosphatase inhibitors, primary screen, biochemical, fluorescence; Serine/threonine-protein phosphatase 5 (Homo sapiens), P53041; purified PP5c, OMFP substrate fluorescence; inhibition, % at 6.7 µM; 320,000 compounds, 0.18% hits; AID 1987, 2009;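 active = inhibition above the campaign's mean inhibition across all tested compounds plus 3 SD, cut at about 9.5% in these data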;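 note: 0% = DMSO only and 100% = 100 µM cantharidin control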
ALR inh = inhibitors of human ALR sulfhydryl oxidase, primary screen, biochemical, H2O2 detection, HRP-luminol luminescence, single point; FAD-linked sulfhydryl oxidase ALR (Homo sapiens), P55789; purified ALR, DTT oxidation; inhibition, % (test concentration not listed); 290,000 compounds, 3.8% hits; AID 485317, 2010;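 active = mean replicate inhibition above about 79%, with every replicate also reaching it, limit read from the data; inconclusive = only one of the two criteria met; inactive = mean below limit and not every replicate reaching it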
Target sequence (P55789 whole entry, looked up): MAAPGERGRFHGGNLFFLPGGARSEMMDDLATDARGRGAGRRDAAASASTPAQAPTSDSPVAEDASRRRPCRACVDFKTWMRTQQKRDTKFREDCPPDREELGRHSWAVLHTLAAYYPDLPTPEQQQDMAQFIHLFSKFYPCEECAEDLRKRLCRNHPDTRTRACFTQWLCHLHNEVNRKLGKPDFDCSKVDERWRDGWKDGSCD
Calb FLC = C. albicans growth inhibition with fluconazole, primary screen, CaCi-2 strain, Alamar Blue fluorescence. growth inhibition, % (no concentration beside the values). 300,000 compounds, 0.57% hits. C. albicans CaCi-2 (fluconazole-resistant clinical isolate) + fluconazole, 48 h;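 active = growth inhibition above about 58% in most replicates, limit read from the data, passing the limit was not always enough; inconclusive = exactly half the replicates above a set limit; inactive = most replicates below a set limit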;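 note: all wells also contain fluconazole at 8 µg/ml as a sub-toxic cotreatment; 0% = median of DMSO wells and 100% = median of geldanamycin control wells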
PP1 inh = PP1-alpha phosphatase inhibitors, primary screen, counter-screen for PP5 inhibitor project, biochemical, fluorescence, OMFP substrate, single point. 320,000 compounds, 0.9% hits. inhibition, % at 6.7 µM. purified PP1alpha;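 active = inhibition above the mean inhibition of all tested compounds plus 3 SD, computed separately for each screening campaign, cut at about 15% in these data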
Target sequence (P62136 whole entry, looked up): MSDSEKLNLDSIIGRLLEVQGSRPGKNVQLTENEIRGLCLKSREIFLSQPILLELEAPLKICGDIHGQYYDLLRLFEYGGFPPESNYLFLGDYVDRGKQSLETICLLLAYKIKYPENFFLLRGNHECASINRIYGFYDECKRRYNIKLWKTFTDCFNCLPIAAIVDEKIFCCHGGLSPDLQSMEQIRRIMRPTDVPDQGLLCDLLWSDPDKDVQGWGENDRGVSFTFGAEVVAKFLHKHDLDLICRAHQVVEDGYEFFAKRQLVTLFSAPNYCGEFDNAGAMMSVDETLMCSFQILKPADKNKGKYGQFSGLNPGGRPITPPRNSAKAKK
PP1 inh confirm = PP1 phosphatase inhibitors, confirmation, biochemical, fluorescence, OMFP substrate, triplicate; shares compounds with PP1 inh; inhibition, % at 6.7 µM; 1,900 compounds, 52% hits; purified PP1alpha;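 active = mean PP1 inhibition above a set limit taken from the earlier primary screen, cut at about 15% in these data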
PP5 counter = PP5 phosphatase inhibition by PP1 hits, confirmation, counter-screen for PP1 inhibitor project, biochemical, fluorescence, triplicate; shares compounds with PP1 inh; purified PP5c, OMFP fluorescence; inhibition, % at 6.7 µM; 1,900 compounds, 4% hits; AID 2360, 2010;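 active = mean PP5 inhibition over triplicate wells above about 9.5% taken from the earlier PP1 screen, limit read from the data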
Numbers without * were called inactive; ? = inconclusive; . = not tested or not shown.

SMILES | CSC inhib | PP5 primary | ALR inh | Calb FLC | PP1 inh | PP1 inh confirm | PP5 counter
O=C(NNS(=O)(=O)c1ccc(F)cc1)c1ccc([N+](=O)[O-])cc1 | -12 | -1 | 22 | 1 | -1 | . | .
CSCCC(NC(=O)c1ccccc1Cl)C(=O)NCC(c1ccco1)N1CCCCC1 (stereo not drawn) | -12 | -2 | -3 | -5 | 45* | -5 | -2
CCOC(=O)c1cc(NC(=O)C2C3C=CC(O3)C2C(=O)O)cc(C(=O)OCC)c1 (stereo not drawn) | -21 | 23* | -1 | -14 | 17* | 0 | 1
CC(=O)OCC1=C[C@@H]2OC(=O)C3=CO[C@@H](O[C@@H]4O[C@H](CO)[C@@H](O)[C@H](O)[C@H]4O)[C@H]1[C@@H]32 | 1 | 3 | -4 | . | -5 | . | .
CSc1nc(N(C)CCO)c2sc3nc(-c4ccco4)c4c(c3c2n1)CCC4 | 16 | -1 | 98* | 14 | 30* | 31* | -1
CCC(CC)C(=O)NCc1ccc(Cl)cc1 | 1 | 0 | -2 | -1 | 8 | . | .
NC(=O)CC(NC(=O)Cc1cccc2ccccc12)c1ccc(NC2CCCCCC2)c([N+](=O)[O-])c1 (stereo not drawn) | 45 | 2 | -4 | 7 | 24* | 24* | -4
COc1cccc(C2NC(CC(C)C)(C(=O)O)C3C(=O)N(Cc4ccccc4)C(=O)C23)c1O (stereo not drawn) | 7 | 3 | 48 | 4 | -8 | . | .
Cc1cccc(NC(=O)/C(=C/c2cccc([N+](=O)[O-])c2)NC(=O)c2cccs2)c1 | 3 | -1 | . | 2 | 18* | 13 | 0
Oc1c(C(c2ccccn2)N2CCCCC2)cc(Cl)c2cccnc12 (stereo not drawn) | 70 | 5 | 83* | 9 | 75* | 73* | 3
CCc1cccc(C)c1NC(=O)CSc1nc(-c2ccccc2F)nc2nc[nH]c12 | 1 | -1 | 1 | -22 | 24* | 16* | -4
O=C(O)C1C2CCC(O2)C1C(=O)Nc1ccc(Br)cc1F (stereo not drawn) | -8 | 66* | . | 0 | 58* | 14 | 21*
O=c1c2c(nc3cc(-c4ccccc4)[nH]n13)CCS2 | 0 | 3 | -17 | -5 | 1 | . | .
CCc1cccc(NC(=O)Cn2c(-c3ccccc3)cc(C(C)=O)c2C)c1 | 1 | 4 | . | -28 | 0 | . | .
CCOC(=O)Cc1csc(NC(=O)c2ccc(C)cc2)n1 | 5 | -1 | -25 | -11 | -3 | . | .
CCC(C(=O)Nc1cccc(OC)c1)n1nc(C)c2c(C)n(-c3ccccc3)nc2c1=O (stereo not drawn) | -15 | 0 | -5 | 5 | 0 | . | .
O=C(NNC(=O)c1ccccc1C(=O)O)c1ccc(O)cc1 | -5 | -1 | 29 | 3 | -3 | . | .
Cc1cccc(NC(=O)CCNC(=O)c2ccco2)c1 | -2 | 4 | -14 | 2 | 0 | . | .
CCCCCCCCCCn1c2c(c(=N)c3c1CCC3)CCC2 | 91* | 4 | -1 | 107* | 21* | 2 | -2
Cc1ccc(-c2nnc(N3CCN(C(=O)c4ccco4)CC3)c3ccccc23)cc1 | -4 | 4 | 5 | 3 | 1 | . | .
Cc1cnc(NC(=O)c2cccs2)s1 | 7 | 0 | 4 | -1 | 1 | . | .
CC(NC(=O)C1CCN(S(=O)(=O)c2ccccc2)CC1)c1ccccc1 (stereo not drawn) | -4 | 2 | 0 | -14 | -3 | . | .
Cc1cc(NC(c2ccc(Cl)cc2)c2ccc3cccnc3c2O)no1 (stereo not drawn) | 101* | 5 | 0 | 101* | 22* | 15* | -2
CCOC(=O)c1csc(N/N=C2\CCc3ccccc32)n1 | 0 | 3 | 0 | 5 | 19* | 17* | -1
CCOC(=O)c1c(NC(=O)/C=C/C(=O)O)sc(C)c1-c1ccc(C(C)(C)C)cc1 | 109* | 1 | 97* | 41 | 18* | 18* | 0
SMILES | CSC inhib | PP5 primary | ALR inh | Calb FLC | PP1 inh | PP1 inh confirm | PP5 counter
Oc1ccc(C(=S)N2CCCCCC2)cc1 | -19 | 1 | 8 | -4 | 1 | . | .
CCOC(=O)/C(=N/Nc1ccc(Cl)cc1)S(=O)(=O)c1ccc(Cl)cc1 | 17 | 2 | 39 | -10 | 0 | . | .
O=C(NCc1ccncc1)C(=O)N/N=C/c1ccc(OCc2ccccc2)cc1 | 1 | 0 | . | -23 | 38* | 32* | 5
O=C(N/N=C/c1ccncc1)c1cccc(NC(=O)c2ccccc2Cl)c1 | 3 | 4 | -2 | -3 | -6 | . | .
COc1ccc(NC(=O)c2cc(-c3ccncc3)nc3ccc(Br)cc23)cc1OC | 14 | 1 | -13 | -7 | 18* | 24* | 0
CC(C)C(C(=O)O)N1C(=O)/C(=C/C=C/c2ccco2)SC1=S (stereo not drawn) | . | 1 | 99* | 7 | 20* | 14 | -3
Clc1nc(Nc2ccc(N3CCOCC3)cc2)c2ccccc2n1 | . | 1 | 72 | 8 | -1 | . | .
COc1ccc(S(=O)(=O)Nc2ccc(F)c(F)c2)cc1C(=O)N1CCOCC1 | 28 | -4 | . | 2 | 22* | -3 | -5
CCN(CC)CCN(Cc1cc2cc(C)cc(C)c2[nH]c1=O)C(=S)NCc1ccco1 | 1 | 2 | -8 | -4 | -1 | . | .
CCC(C)Sc1cccc(-c2nc3ccc(Cl)cn3c2NCc2ccccc2)c1 (stereo not drawn) | 58 | 5 | 23 | -9 | 19* | 5 | 3
COc1ccc(CCNC(=O)CSc2nnc3ccc(-c4ccccn4)nn23)cc1 | . | 0 | . | 7 | -3 | . | .
CCC(=O)N1C(C(=O)O)CSC1c1ccc(OC)cc1 (stereo not drawn) | . | -1 | -4 | 1 | 31* | -2 | -4
Cc1cccc(Nc2nc(N)c([N+](=O)[O-])c(N3CC(C)OC(C)C3)n2)c1 (stereo not drawn) | 7 | 0 | -2 | 18 | 1 | . | .
CCN(CC)S(=O)(=O)c1cccc(N=NC2=C(O)CCCC2=O)c1 | 3 | -2 | -4 | 0 | 57* | 0 | -4
CCOC(=O)c1cn(Cc2ccccc2)c(C(=O)OC(C)(C)C)c1O | 52 | 3 | 3 | 0 | 22* | 36* | -4
O=c1[nH]c(C2CCN(S(=O)(=O)c3ccc(C(F)(F)F)cc3)CC2)nc2c1nnn2Cc1ccc(F)cc1 | 1 | 6 | -6 | 11 | 19* | 5 | 5
Cc1ccc(C(C)C)c(OCC(=O)OCC(=O)NC2CC2)c1 | -1 | . | -1 | . | . | . | .
